Source: PubChem BioAssay (NCI)
The panel holds about 79,000 compounds, 15% with a hit somewhere; the sample as a whole holds those more often. Values without a mark were called inactive. Active and inactive are the calls of the source. Rule as the data show it: active = growth inhibition above about 70%; inactive = the rest.

Key:
[1] = NCI Yeast Anticancer Drug Screen. Data for the rad50 strain (AID 155);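 also: 0% = growth of vehicle-only cultures of the same strain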; conditions: S. cerevisiae rad50 strain growth inhibition, hits give high values
In short: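 Inhibition values express reduced yeast growth in compound-treated cultures relative to vehicle-treated controls.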

[2] = NCI Yeast Anticancer Drug Screen. Data for the mec2-1 strain (AID 157); conditions: S. cerevisiae mec2-1 strain, hits give high values
In short: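 Readout is yeast growth inhibition, normalised to vehicle-treated controls, in the mec2-1 strain exposed to compound.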

[3] = NCI Yeast Anticancer Drug Screen. Data for the sgs1 mgt1 strain (AID 161);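 also: 0% = growth of cultures given vehicle only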; conditions: S. cerevisiae sgs1 mgt1 strain, hits give high values
In short: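 Percent growth inhibition was derived by comparing compound-exposed mutant yeast with vehicle-exposed cultures. The strain carries alterations in DNA damage repair.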

[4] = NCI Yeast Anticancer Drug Screen. Data for the cln2 rad14 strain (AID 165);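 also: 0% = growth equal to vehicle treated cultures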; conditions: S. cerevisiae cln2 rad14 strain, hits give high values
In short: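 Relative to vehicle controls, growth inhibition of compound-treated cln2 rad14 yeast was recorded.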

[5] = NCI Yeast Anticancer Drug Screen. Data for the bub3 strain (AID 167); conditions: S. cerevisiae bub3 mutant strain, hits give high values
In short: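 Steps: expose the mutant yeast strain to compound; grow alongside vehicle-treated cultures; measure growth; express inhibition against the vehicle cultures.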

[6] = NCI Yeast Anticancer Drug Screen. Data for the mlh1 rad18 strain (AID 175); conditions: S. cerevisiae mlh1 rad18 strain growth inhibition, hits give high values
In short: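 Test agents were incubated with a yeast strain of defined genotype (DNA damage repair defect). Inhibition of growth was derived by comparison with vehicle-exposed cultures.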

[7] = at 5.0 µM (retest, dose inferred, filed as 0.5)
[8] = at 50.0 µM (retest, dose inferred, filed as 5.0)

| SMILES | growth inhibition [1, 7] | growth inhibition [1, 8] | growth inhibition ([1]; at 50.0 µM) | growth inhibition [2, 7] | growth inhibition [2, 8] | growth inhibition ([2]; at 50.0 µM) | growth inhibition [3, 7] | growth inhibition [3, 8] | growth inhibition ([3]; at 50.0 µM) | growth inhibition [4, 7] | growth inhibition [4, 8] | growth inhibition ([4]; at 50.0 µM) | growth inhibition [5, 7] | growth inhibition [5, 8] | growth inhibition ([5]; at 50.0 µM) | growth inhibition [6, 7] | growth inhibition [6, 8] | growth inhibition ([6]; at 50.0 µM) |
| --- | --- | --- | --- | --- | --- | --- | --- | --- | --- | --- | --- | --- | --- | --- | --- | --- | --- | --- |
| Cc1ccc2c(c1)C1(SC(C)C(=O)N1c1ccc(Cl)cc1)C(=O)N2CN1CCOCC1 (stereo not given) | 5% | 98% (active) | 18.6% | -4% | 97% (active) | 5.5% | -3% | 95% (active) | 0.4% | -4% | 92% (active) | -17.3% | 11% | 97% (active) | 16% | 11% | 98% (active) | 29.9% |
| O=C1c2scc(-c3ccccc3)c2-n2cccc21 | -6% | 96% (active) | 78.5% (active) | -10% | 95% (active) | 90.1% (active) | 2% | 87% (active) | 82.5% (active) | 10% | 81% (active) | 80.8% (active) | -16% | 94% (active) | 79% (active) | -16% | 94% (active) | 88.2% (active) |
| Cn1c2c(c3ccccc31)CCN(CCN1CCN(c3cccc(Cl)c3)CC1)C2=O | 34% | 34% | 88.8% (active) | 7% | 7% | 85.1% (active) | 1% | 1% | 87.8% (active) | 15% | 15% | 91.3% (active) | -17% | -17% | 87.8% (active) | 10% | 10% | 80.6% (active) |
| OCC(O)Cc1c(Cl)c(Cl)c(Oc2c(Cl)c(Cl)c(CC(O)CO)c(Cl)c2Cl)c(Cl)c1Cl (stereo not given) | 5% | 7% | 11.3% | 5% | 10% | 14.6% | 18% | 16% | 4.95% | -9% | -9% | -8.05% | -1% | 11% | 64.7% | -1% | 1% | 8.75% |
| CCOC(=O)C(C)(C)C | 0% | 29% | 15.8% | 3% | 16% | -8.2% | 2% | 12% | 14.4% | 0% | 11% | 25.6% | 2% | 29% | 73% (active) | 3% | 16% | 23.3% |
| CC(CC(C)[C@H]1CCC2[C@H]3C(CC[C@@]21C)[C@@]1(C)CCC(O)C[C@H]1C[C@@H]3O)C(=O)O (stereo not given in full) | 10% | 97% (active) | 98.4% (active) | -7% | 98% (active) | 97.5% (active) | -4% | 97% (active) | 98.7% (active) | -4% | 99% (active) | 97.1% (active) | -20% | 98% (active) | 99% (active) | 14% | 98% (active) | 98.2% (active) |
| COC(=O)/N=C/CCC(O)NC(=O)OC (stereo not given) | 1% | 1% | 40.3% | -20% | 2% | 1.85% | 2% | -2% | -3.15% | -1% | 3% | 46.5% | -2% | -3% | -18.8% | -9% | 4% | 11.7% |
| CC(=O)c1c2c(cc3c1CC1(Cc4ccccc4C1=O)C3)CCC2 (stereo not given) | -4% | 79% (active) | 36.7% | -27% | 88% (active) | 42.8% | -36% | 87% (active) | 60% | 27% | 29% | 46.4% | -4% | 89% (active) | 63.8% | -11% | 73% (active) | 61.5% |
| Clc1ccc(CSc2ncnc3c2ncn3C2CCCCO2)cc1 (stereo not given) | -5% | 97% (active) | 97.5% (active) | -7% | 96% (active) | 97.5% (active) | 15% | 92% (active) | 97.5% (active) | -20% | 88% (active) | 94.3% (active) | -15% | 78% (active) | 95.8% (active) | 3% | 96% (active) | 97% (active) |
| Nc1cc(Cl)ccc1S | 79% (active) | 48% | 99.5% (active) | 99% (active) | 89% (active) | 99.5% (active) | 83% (active) | 47% | 99.5% (active) | 25% | 53% | 99% (active) | 31% | 91% (active) | 99.3% (active) | 83% (active) | 75% (active) | 99.5% (active) |
